# Several values for one entry are separate records, joined by “and”; a condition that tells them apart may be missing. Equal values may be shown once. Inconclusive results are not listed. Activity calls are given as the source filed them. Calls follow the shape of the dose curve; as a rule, active = well fitted cell-killing curve with a large enough effect in the repeat runs; inconclusive = weak or mixed curves; inactive = no such curve, though single readings can be large or run the other way.
# Assay: qHTS assay to identify small molecule antagonists of the androgen receptor (AR) signaling pathway - cell viability counter screen (AID 743033; also: nearly all actives have a fitted effect of over 45% in size)
# Settings: AR-bla HEK293 viability, CellTiter-Glo luminescence, 16 h; series mostly up to 58.5 µM; activity change, negative = cytotoxicity: at the top concentration
# % is scaled to controls: 0 for no effect and ±100 for the full control effect; potency is read from the fitted curve at half-maximal effect.
Structure (SMILES),"activity change, negative = cytotoxicity",Potency
CC(C)OC(=O)c1cc2c(OCC(O)CNC(C)(C)C)cccc2[nH]1 (configuration not stated),0.6% (inactive),–
CC[C@H]1O[C@]2(CC[C@@H]1C)C[C@@H]1C[C@@H](C/C=C(\C)C[C@@H](C)/C=C/C=C3\CO[C@@H]4[C@H](O)C(C)=C[C@@H](C(=O)O1)[C@]34O)O2,-11.4% (inactive),–
CCCCc1oc2ccc(NS(C)(=O)=O)cc2c1C(=O)c1ccc(OCCCN(CCCC)CCCC)cc1,–,21.3 µM (active)
CCCCN(CCCC)c1ccc(C(=O)c2ccccc2C(=O)O)c(O)c1,-26.7% [at 78.9 µM] (inactive),–
CN(C/C=C/C#CC(C)(C)C)Cc1cccc2ccccc12,0.374% (inactive),–
CC(C)(C)NC(=O)[C@@H]1C[C@@H]2CCCC[C@@H]2CN1C[C@@H](O)[C@H](Cc1ccccc1)NC(=O)[C@H](CC(N)=O)NC(=O)c1ccc2ccccc2n1,–,49.6 µM (active)
Oc1c(Cl)cc(Cl)c2cccnc12,-19.3% (inactive),–
O=C(Nc1ccc(Oc2ccc(Cl)cc2)c(Cl)c1)c1cc(I)cc(I)c1O,4.01% (inactive),–
CCN(CC)CCCC(C)Nc1c2ccc(Cl)cc2nc2ccc(OC)cc12 (configuration not stated),-13.6% (inactive),–
CN(C)c1ccc(C2(c3ccc(N(C)C)cc3)OC(=O)c3cc(N(C)C)ccc32)cc1,0.391% (inactive),–
CC(C)=CCOc1ccc(/C=C/C(=O)c2ccc(OCC=C(C)C)cc2OCC(=O)O)cc1,0.731% (inactive),–
CCCCC(CC)COP(=O)(O)OCC(CC)CCCC (configuration not stated),-28.6% (inactive),–
O=C(Nc1cccc(C(F)(F)F)c1)c1cc(Br)cc(Br)c1O,–,4.25 µM (active) and 4.36 µM (active)
Cc1ccc(O)c(C(C)(C)C)c1,–,15.5 µM (active)
CCCCCCCCn1sc(Cl)c(Cl)c1=O,–,6.16 µM (active)
O=c1[nH]sc2ccccc12,–,24.5 µM (active)
CCCCC(CC)COC(=O)c1ccccc1C(=O)O (configuration not stated),-15.9% [at 78.9 µM] (inactive),–

# — PubChem BioAssay (Tox21)
